Assay results taken from PubChem BioAssay (NCI).
Compounds without any hit were thinned out: in the full panel of roughly 79,000, 15% have a hit. Unmarked numbers belong to inactive results. The source made the active and inactive calls. Cut-off read from the data, not from the text of the source: active = growth inhibition above about 70%; inactive = the rest.

What was measured:
[1] = NCI Yeast Anticancer Drug Screen. Data for the rad50 strain (AID 155);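 note: 0% = growth of vehicle-only cultures of the same strain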; conditions: S. cerevisiae rad50 strain growth inhibition; at 50.0 µM; active compounds read high
Outline: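 A DNA repair-deficient yeast mutant serves as the test organism; compound-induced growth inhibition is calculated against vehicle-treated cells.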

[2] = NCI Yeast Anticancer Drug Screen. Data for the mec2-1 strain (AID 157); conditions: S. cerevisiae mec2-1 strain, at 50.0 µM, active compounds read high
Outline: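 Using mec2-1 yeast: add compound, measure growth, express inhibition versus vehicle-treated cultures.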

[3] = NCI Yeast Anticancer Drug Screen. Data for the sgs1 mgt1 strain (AID 161);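 note: 0% = growth of cultures given vehicle only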; conditions: S. cerevisiae sgs1 mgt1 strain, at 50.0 µM, active compounds read high
Outline: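 Compounds are added to genetically altered yeast, and growth is compared with cultures given vehicle alone to give percent inhibition.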

[4] = NCI Yeast Anticancer Drug Screen. Data for the cln2 rad14 strain (AID 165);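 note: 0% = growth equal to vehicle treated cultures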; conditions: S. cerevisiae cln2 rad14 strain, at 50.0 µM, active compounds read high
Outline: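 Yeast strain cln2 rad14, bearing defects in cell cycle control and DNA repair, serves as the test system; values reflect growth inhibition compared with vehicle.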

[5] = NCI Yeast Anticancer Drug Screen. Data for the bub3 strain (AID 167); conditions: S. cerevisiae bub3 mutant strain, at 50.0 µM, active compounds read high
Outline: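 Inhibition values come from growth of compound-treated mutant yeast normalised to vehicle-treated controls.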

[6] = NCI Yeast Anticancer Drug Screen. Data for the mlh1 rad18 strain (AID 175); conditions: S. cerevisiae mlh1 rad18 strain growth inhibition; at 50.0 µM; active compounds read high
Outline: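 Steps: expose repair-defective yeast to compound; measure growth; express inhibition against vehicle-treated controls.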

| Structure (SMILES) | growth inhibition [1] | growth inhibition [2] | growth inhibition [3] | growth inhibition [4] | growth inhibition [5] | growth inhibition [6] |
| --- | --- | --- | --- | --- | --- | --- |
| O=C(O)C1CCCCC1C(=O)Nc1cccc2ccccc12 (stereo not drawn) | 6.65% | -2.8% | -4.3% | -7.95% | 24.4% | -39.5% |
| O=c1oc2ccccc2c2ccccc12 | -2.8% | -9.55% | -16.5% | -5.95% | 1.25% | -7.8% |
| CC(C)C(=O)Nc1ccc(Cl)c(Cl)c1 | 33.9% | 6.35% | 44.3% | 41.2% | -4.05% | 58.1% |
| CN1c2ccc(C3N(C(=O)C(F)(F)F)C=CN3C(=O)C(F)(F)F)cc2Sc2cc(C3N(C(=O)C(F)(F)F)C=CN3C(=O)C(F)(F)F)ccc21 | -3.65% | 1.15% | -2% | -6.9% | 1.05% | 19.9% |
| C=CCN(CC=C)P(=O)(N(CC=C)CC=C)N(CC=C)CC=C | 22.3% | 8.9% | 16.4% | 0.15% | 17.6% | 21.4% |
| OCCOCC#CCOCCO | 3.9% | -0.25% | -2.35% | -7.45% | -9.25% | 9.3% |
| CCCCN1C(=O)C(=O)N(CCc2ccc(OC)c(OC)c2)C1=O | 28% | 5.8% | 11.9% | 18.7% | 1.35% | 18.1% |
| COc1ccc(C2(C)OCCCC2([NH-])C[NH-])cc1.[Cl][Pt+2][Cl] (stereo not drawn) | 10.9% | -3.15% | -2.95% | 21.6% | -0.4% | 9.45% |
| OC1COC(C2CCCO2)OC1 (stereo not drawn) | 10.4% | -6.2% | -2.35% | 1.35% | -13.7% | 11.8% |
| CCCCCCCCCCCCCCCC(=O)NCC(=O)NC1C(CO)OC(Nc2ncnc3nc[nH]c23)C(O)C1O (stereo not drawn) | 61.8% | 19% | 82.7% (active) | 14.7% | 76.2% (active) | -11.7% |
| O=[N+]([O-])c1cc2c(c([N+](=O)[O-])c1)Nc1cc(Cl)ccc1O2 | 1.6% | 19.8% | 17.6% | 11.8% | 4.4% | 26.9% |
| CCCCCCOC(=O)C[C@H]1C[C@H](C(=O)OCCCCCC)C1(C)C | -4.45% | -15.6% | 1.8% | -36.6% | -21.1% | -7.3% |
| CC1(C)CC[C@]2(C(=O)O)CC[C@]3(C)C(=CC[C@@H]4[C@@]5(C)CC[C@H](OC6OC(CO)C(O)C(O)C6OC6OC(CO)C(O)C(O)C6O)C(C)(C)[C@@H]5CC[C@]43C)[C@@H]2C1 (stereo partly drawn) | 86.8% (active) | 86.7% (active) | 87.1% (active) | 86.2% (active) | 84.3% (active) | 83.5% (active) |
| O=c1[nH]c(Sc2ccccc2)nc2ccccc12 | 15.7% | 9.45% | 13.1% | -58.1% | 18.2% | 7.25% |
| c1cc(CNCCN2CCNCC2)ccn1 | 7.45% | -34.2% | -3.7% | -1.9% | -48.9% | 16.8% |
| COc1cccc(C(C#N)c2cnc3ccccc3n2)c1 (stereo not drawn) | 27.4% | 14.6% | 10.1% | 33.2% | 37.1% | 27.4% |
| CCN(CC)CCC(C(=O)O)(c1ccccc1)C1(O)CCCC1 (stereo not drawn) | -7.5% | -13.3% | -7.9% | -26.8% | 7.1% | -25.9% |
| CC(=O)N1C(Nc2nccs2)CCN1c1ccccc1 (stereo not drawn) | -43.8% | -64.5% | -21% | 3.1% | -6.75% | -34.2% |
| CCOCc1cc(Cc2cc(COCC)c3cccnc3c2O)c(O)c2ncccc12 | 55.7% | 16.7% | 39.6% | 10.2% | 0.45% | 16.2% |

| Structure (SMILES) | growth inhibition [1] | growth inhibition [2] | growth inhibition [3] | growth inhibition [4] | growth inhibition [5] | growth inhibition [6] |
| --- | --- | --- | --- | --- | --- | --- |
| Cc1ccc(C(C)C)cc1NC=O | -6.55% | -13.3% | -20.1% | 0.05% | -2.6% | 5.4% |
| O=C(O)CO.[NH2-].[NH2-].[Pt+2] | -10.1% | -17.8% | -4.85% | -14.9% | -20.2% | -18.2% |
| CSSC(SSC)C(SSC)SSC | -4.7% | 4.2% | 43.4% | 1.4% | 36.8% | 47.8% |
| CN(C)CCOC(=O)C(O)C1CCCCC1 (stereo not drawn) | -14.3% | 12.8% | 5.5% | 18.4% | 15.2% | -19.9% |
| O=C(c1ccccc1)C1Nc2ccccc2CO1 (stereo not drawn) | -5% | -13.3% | -13.5% | -23.4% | -1.6% | 28.9% |
| COc1ccc(NS(=O)c2cccc(C)c2)cc1 (stereo not drawn) | -8.05% | -11.1% | -16.1% | -18.3% | -3.1% | 9.4% |
| CCOC(=O)c1ccc(NC(=O)c2ccc(Cl)cc2Cl)cc1 | -7.7% | 18.6% | 6.5% | -18.1% | 36.6% | -4.25% |
| Cc1ccc(NC(=O)CC(=O)n2nc(-c3ccccc3)c(N=Nc3ccc(Cl)cc3)c2-c2ccccc2)cc1 | 9.95% | 4% | 13.9% | 22.7% | 46% | 37.7% |
| CCN1C(=O)c2cc(=O)[nH]c(O)c2C1C (stereo not drawn) | 7.8% | -2.7% | -1.7% | -20.4% | -2.65% | 10.9% |
| COc1ccc(NC(=O)Nc2ccc(SC)cc2)c(Cl)c1 | 0.75% | 5.6% | -2.8% | -13.9% | 19.5% | 20.9% |
| COC(=O)C1(CC(=O)c2cccs2)NC(=S)NC(=O)C1C#N (stereo not drawn) | 9.4% | 3.55% | -7.5% | -3.35% | -11.3% | 2.55% |
| CC1(CO)CSC(Nc2ccc(Cl)c(Cl)c2)=N1 (stereo not drawn) | 19.1% | -12.9% | 37.8% | 32.5% | 20.1% | 19.1% |
| CCOC(=O)/C(=C\c1c(C)[nH]c2ccccc12)P(=O)(OCC)OCC | -15.2% | -15.7% | -22.9% | -0.3% | -8.95% | 11.5% |
| CCCCC(O)(CCCC)CC(C)C | 8.4% | 19.5% | -2.4% | -19.9% | -16.7% | 5.85% |
| Clc1ccccc1C1OCCCO1 | -0.95% | 15.1% | -22.4% | -29.8% | -8.1% | -6.1% |
| O=C(O)Cc1ccc2c(c1)C(=O)C(=O)N2 | 18.6% | 18.6% | 7.05% | -8.75% | -18.7% | 15.1% |
| O=c1cn[nH]c(=O)[nH]1 | 35.4% | 0.7% | 32.5% | 10.8% | 4.9% | 11.5% |
| COC(=O)CCSCC(N)C(=O)O (stereo not drawn) | 1.3% | -2.95% | -13.3% | -39.5% | -0.95% | -18.4% |
| Cc1ccc(N=NC2=C3Sc4ccccc4N=C2N(c2ccc(Br)cc2)C(=S)N3c2ccc(Cl)cc2)cc1 | -8.6% | -3.35% | -21.4% | 18.9% | -3.4% | 1.05% |
